We go through 38 sequences from the OligoGym collection.
Also: reference of the scale not given here.

One experiment addresses CXorf56. The experiment is described as follows: pooled miR-30 sensor sort-seq; sequence = guide strand. As to conditions: shRNA.
In the case of TTTCTCTAACTGGCAGTCCAGC, the sensor-assay potency score (higher = more potent) is -1.26.
The same measure, in the same setting: with TTTCTGAGTATATATGTTCGTT the figure was -0.396.
Still for that read-out and setting: with TTCATTTTCGCTTTCTTGGCTT the figure was 0.484.
On the same count and under the same terms, in the case of TTCTGAGTATATATGTTCGTTT it was -0.865.
Sequence TTGGTCATCATCACCTTCTTAG returned a sensor-assay potency score (higher = more potent) of -0.419.

Another experiment addresses CYB5D1. The description is as above. The note with it: shRNA.
With TTGAAGTACAGAAGTATTGCAG, the sensor-assay potency score (higher = more potent) turned out to be 0.794.
The same measure, in the same setting: with TGAAGTACAGAAGTATTGCAGG the figure was -0.202; with TACAGAAGTATTGCAGGTGTGT, 0.111.
Still for that read-out and setting: in the case of TACGTCTTGAGTCTACACGAGT it was -1.09; in that of TTTGGATCAAACCAGTGGCTGA, -1.34.
On the same count and under the same terms, in the case of TATTCCTGTGCCAATGACGTTA it was -0.429; in that of TACTGAGATAGTCAAATTCTTC, -1.34.
The sequence TACTTGATCTTCTTGTATCATT came in with a sensor-assay potency score (higher = more potent) of -1.02.
On the same count and under the same terms, with TTAATGATGCGGATGCTCCGGG the figure was -0.0268.
The same measure, in the same setting: with TAGCGGTGTAGGATTTCCCATA the figure was -1.38.

A further experiment deals with CYB5RL. Described as above. As to conditions: shRNA.
Take TTCTCTTGGTAACTCCAGGGAA: the sensor-assay potency score (higher = more potent) was -0.56.
The same measure, in the same setting: with TTTATAGAAGAAATCTCCGAAA the figure was -0.391.
Still for that read-out and setting: with TTTCTCTTGGTAACTCCAGGGA the figure was -0.389; with TTTAATTAGGTCCTGGCCCAGG, -0.401; with TAGCACTTAATTAACACTTCAA, 0.518.
On the same count and under the same terms, with TAGAGGTCAAACACACAGGGTG the figure was -0.0487; with TAGAGCAAACCGGACACGGTAG, -0.685.
For TCTAAGTCATCTACTATCCCTC, the sensor-assay potency score (higher = more potent) stood at 0.024.
Still for that read-out and setting: in the case of TTAACACTTCAAAGTATCCTTC it was 0.251; in that of TAGGTGTCCTTAGTGAGCCTGT, 0.0964; in that of TTCCTCAGTGTCGTCGTCCTCT, -0.09.
Consider TTAATTAACACTTCAAAGTATC, for which the sensor-assay potency score (higher = more potent) was -1.17.

For another experiment, the target named is CYBRD1. The description is as above. As to conditions: shRNA.
For TTAAACTCTAGTGCGCTCCCAT, the sensor-assay potency score (higher = more potent) is -0.237.
TTCATCAGGAGCTTGCTGCATT showed a sensor-assay potency score (higher = more potent) of 0.213.
On the same count and under the same terms, in the case of TATATTGTTAACATTGTGGTTC it was 0.299; in that of TACTTCATTGTTTAACTCTGAA, -0.114; in that of TAGAGCTAGTTTTGAAACGTGA, 0.234.
On the same count and under the same terms, with TTTATATTAATCACATCCTTTC the figure was -0.692; with TATCAGTCCAACCCAGCTGTGC, -0.838.
On to TTAACTCTGAATCTGATTTGTC, for which the sensor-assay potency score (higher = more potent) was -0.16.
The same measure, in the same setting: with TTATTTCAAGAAACCATCCTTT the figure was 0.251.
The same measure, in the same setting: in the case of TTTAACTCTGAATCTGATTTGT it was -0.198; in that of TTTTCCTTGCTGCTACTTCATT, -1.57.
